The source of these data is ChEMBL document CHEMBL3988442, “University of Dundee, Small-Polar-MMV Screening Library” (2021).

Holding throughout (design): scale not given: direction of the effect not stated beside the values
For test [1], the target named is Protein translocase subunit SecA (Escherichia coli (strain K12)) (UniProt P10408). The experiment in a line: Assay to Identify E. coli SecA ATPase Inhibitors. In kind it is functional. The following applies: 30 µM.
In test [2] the target is T1, Ubiquitin-activating enzyme e1, putative (Leishmania donovani (strain BPK282A1)) (UniProt E9BSI1).
T1 sequence (whole entry): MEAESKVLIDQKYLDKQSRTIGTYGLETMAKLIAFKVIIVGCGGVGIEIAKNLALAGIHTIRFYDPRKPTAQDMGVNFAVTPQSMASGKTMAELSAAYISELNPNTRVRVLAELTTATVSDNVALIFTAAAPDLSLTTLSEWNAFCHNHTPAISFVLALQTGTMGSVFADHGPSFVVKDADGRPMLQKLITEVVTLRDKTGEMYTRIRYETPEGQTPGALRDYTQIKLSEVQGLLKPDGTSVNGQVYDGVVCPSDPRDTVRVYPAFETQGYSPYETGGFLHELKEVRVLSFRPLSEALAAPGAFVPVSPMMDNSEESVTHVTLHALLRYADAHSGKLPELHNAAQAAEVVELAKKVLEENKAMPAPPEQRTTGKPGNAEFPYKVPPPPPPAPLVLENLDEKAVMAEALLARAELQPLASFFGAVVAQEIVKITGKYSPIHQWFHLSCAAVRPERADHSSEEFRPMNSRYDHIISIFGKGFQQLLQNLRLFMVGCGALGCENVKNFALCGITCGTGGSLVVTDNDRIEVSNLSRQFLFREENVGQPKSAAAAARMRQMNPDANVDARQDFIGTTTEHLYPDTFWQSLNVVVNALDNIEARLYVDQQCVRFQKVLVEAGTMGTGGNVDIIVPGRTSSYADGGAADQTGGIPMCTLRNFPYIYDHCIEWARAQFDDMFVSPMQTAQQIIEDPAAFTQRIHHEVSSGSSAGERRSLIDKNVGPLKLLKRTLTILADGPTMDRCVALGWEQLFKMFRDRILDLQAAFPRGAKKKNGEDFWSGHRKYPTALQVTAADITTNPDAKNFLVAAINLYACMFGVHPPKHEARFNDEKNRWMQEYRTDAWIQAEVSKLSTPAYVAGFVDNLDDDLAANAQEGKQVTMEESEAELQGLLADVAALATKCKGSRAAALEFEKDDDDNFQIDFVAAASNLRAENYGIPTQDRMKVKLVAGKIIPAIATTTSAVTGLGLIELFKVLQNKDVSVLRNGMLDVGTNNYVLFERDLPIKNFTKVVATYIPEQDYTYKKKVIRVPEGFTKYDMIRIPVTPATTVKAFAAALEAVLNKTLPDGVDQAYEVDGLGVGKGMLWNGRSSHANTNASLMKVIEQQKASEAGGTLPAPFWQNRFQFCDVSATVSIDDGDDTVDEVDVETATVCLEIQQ
The experiment in a line: Leishmania donovani Ubiquitin Activating Enzyme (LdE1). In kind it is functional. The note with it: 30 µM.

The target in test [3] is Sialic acid-binding Ig-like lectin 9 (Homo sapiens) (UniProt Q9Y336). The experiment in a line: Hs-Siglec9 ALPHAscreen SOP 20170721. The note with it: 10 µM. On the technique in general: Bead proximity is the source of the signal in Alpha formats.
For a further test, the system named is Trypanosoma cruzi. The test is described as follows: Trypanosoma cruzi phosphomannomutase and mannose-1-phosphate guanylyltransferase assay. The format is functional. The following applies: 10 µM.
Test [4] deals with T2, Arginase-2, mitochondrial (Homo sapiens) (UniProt P78540).
T2 sequence (whole entry): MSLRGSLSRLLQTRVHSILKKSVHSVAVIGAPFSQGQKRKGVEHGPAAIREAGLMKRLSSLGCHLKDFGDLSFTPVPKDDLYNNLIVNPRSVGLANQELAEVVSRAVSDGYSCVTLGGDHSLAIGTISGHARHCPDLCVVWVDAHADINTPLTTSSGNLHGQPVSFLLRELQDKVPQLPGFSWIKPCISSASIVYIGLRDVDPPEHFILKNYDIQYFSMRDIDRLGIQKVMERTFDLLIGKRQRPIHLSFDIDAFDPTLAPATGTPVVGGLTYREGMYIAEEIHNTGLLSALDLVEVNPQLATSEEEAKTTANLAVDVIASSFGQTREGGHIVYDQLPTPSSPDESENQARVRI
The experiment in a line: in vitro enzyme assay to detect the production of urea directly proportional to the activity of Arginase II. Also: in the data most compounds retested in dose-response had high values. The following applies: 33.3 µM. The format is functional.

For test [5], the target named is T3, Proteasome subunit beta (Trypanosoma cruzi) (UniProt O96673).
T3 sequence (whole entry): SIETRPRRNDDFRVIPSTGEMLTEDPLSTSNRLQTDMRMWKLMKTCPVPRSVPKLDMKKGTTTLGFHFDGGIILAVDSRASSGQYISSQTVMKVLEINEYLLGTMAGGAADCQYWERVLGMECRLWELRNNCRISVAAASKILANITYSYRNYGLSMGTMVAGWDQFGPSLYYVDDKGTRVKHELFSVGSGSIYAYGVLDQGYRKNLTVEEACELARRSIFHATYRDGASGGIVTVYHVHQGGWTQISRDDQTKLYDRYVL
The test is described as follows: Trypanosoma cruzi proteasome chymotrypsin-like activity (TcProtChymo) assay. Also: in the data most compounds retested in dose-response had high values. In kind it is functional. The note with it: 9.37 µM.

For a further test, the species on record is Homo sapiens. The test is described as follows: To identify inhibition of the IFN signalling (Jak-Stat) pathway via expression of an eGFP reporter gene under the control of an IFN-stimulated response element (ISRE) containing MxA promoter. In kind it is functional. The note with it: 30 µM. For orientation: In a reporter assay the amount or activity of a reporter protein is the signal.

The target in test [6] is T4, Tyrosyl-tRNA synthetase, putative (Trypanosoma cruzi (strain CL Brener)) (UniProt Q4DSP6).
T4 sequence (whole entry): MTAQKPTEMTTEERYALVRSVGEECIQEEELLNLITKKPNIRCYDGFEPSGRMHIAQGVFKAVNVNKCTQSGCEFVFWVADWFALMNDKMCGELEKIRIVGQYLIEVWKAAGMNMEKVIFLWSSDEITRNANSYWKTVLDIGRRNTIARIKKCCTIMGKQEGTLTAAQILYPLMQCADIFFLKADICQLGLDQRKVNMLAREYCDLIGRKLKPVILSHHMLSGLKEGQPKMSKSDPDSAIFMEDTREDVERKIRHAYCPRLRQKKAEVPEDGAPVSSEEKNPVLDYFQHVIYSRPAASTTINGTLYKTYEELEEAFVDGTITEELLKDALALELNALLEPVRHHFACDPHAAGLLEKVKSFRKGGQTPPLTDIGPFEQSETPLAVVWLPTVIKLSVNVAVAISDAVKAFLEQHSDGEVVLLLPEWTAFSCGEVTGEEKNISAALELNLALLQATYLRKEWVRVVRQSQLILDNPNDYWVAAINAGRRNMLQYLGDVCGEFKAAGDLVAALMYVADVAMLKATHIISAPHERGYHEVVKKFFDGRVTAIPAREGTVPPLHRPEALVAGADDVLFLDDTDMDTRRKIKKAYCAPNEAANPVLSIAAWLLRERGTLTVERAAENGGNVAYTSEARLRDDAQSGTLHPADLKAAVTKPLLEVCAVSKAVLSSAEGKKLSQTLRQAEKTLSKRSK
The experiment in a line: Trypanosoma cruzi tyrosyl tRNA synthetase (TcYRS) _High Tyrosine SOP. Also: in the data most compounds retested in dose-response had high values. The following applies: 30 µM. The format is functional.

Test [7] concerns the target T4, Tyrosyl-tRNA synthetase, putative (Trypanosoma cruzi (strain CL Brener)). The experiment in a line: Trypanosoma cruzi tyrosyl tRNA synthetase (TcYRS) SOP. In kind it is functional. The note with it: 30 µM.
The target of test [8] is Chromo domain-containing protein 1 (Saccharomyces cerevisiae (strain ATCC 204508 / S288c) (Baker's yeast)) (UniProt P32657). The experiment in a line: ScCHD-1 Enzyme Inhibition Assay. Also: in the data most compounds retested in dose-response had high values. The following applies: 30 µM. In kind it is functional.

For some of these results: Entries with a potency or affinity are not part of this list.

Sequence of Protein translocase subunit SecA (Escherichia coli (strain K12)) (P10408 whole entry): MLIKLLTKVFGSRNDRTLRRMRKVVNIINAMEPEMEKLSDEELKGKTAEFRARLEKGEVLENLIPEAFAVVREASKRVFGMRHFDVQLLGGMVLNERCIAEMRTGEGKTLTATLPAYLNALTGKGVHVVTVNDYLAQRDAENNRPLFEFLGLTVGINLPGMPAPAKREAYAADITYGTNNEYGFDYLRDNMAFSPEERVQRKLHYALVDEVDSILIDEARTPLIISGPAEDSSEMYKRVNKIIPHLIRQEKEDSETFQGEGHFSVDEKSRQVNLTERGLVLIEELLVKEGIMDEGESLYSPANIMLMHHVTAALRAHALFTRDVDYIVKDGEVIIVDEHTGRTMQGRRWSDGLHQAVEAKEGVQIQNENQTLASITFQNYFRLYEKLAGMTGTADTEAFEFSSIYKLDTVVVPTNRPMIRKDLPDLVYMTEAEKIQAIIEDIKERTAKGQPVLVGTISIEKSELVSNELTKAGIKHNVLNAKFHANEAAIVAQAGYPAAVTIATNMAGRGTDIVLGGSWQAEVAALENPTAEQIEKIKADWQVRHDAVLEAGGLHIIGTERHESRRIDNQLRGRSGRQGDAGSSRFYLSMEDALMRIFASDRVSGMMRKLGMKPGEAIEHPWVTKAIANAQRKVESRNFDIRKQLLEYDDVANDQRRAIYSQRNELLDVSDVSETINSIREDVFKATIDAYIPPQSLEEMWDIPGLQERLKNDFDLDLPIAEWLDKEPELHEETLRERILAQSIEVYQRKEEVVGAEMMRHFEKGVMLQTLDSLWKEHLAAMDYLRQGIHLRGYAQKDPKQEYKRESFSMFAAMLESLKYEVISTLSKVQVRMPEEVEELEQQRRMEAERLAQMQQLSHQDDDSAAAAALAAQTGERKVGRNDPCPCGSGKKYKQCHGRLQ
Sequence of Sialic acid-binding Ig-like lectin 9 (Homo sapiens) (Q9Y336 whole entry): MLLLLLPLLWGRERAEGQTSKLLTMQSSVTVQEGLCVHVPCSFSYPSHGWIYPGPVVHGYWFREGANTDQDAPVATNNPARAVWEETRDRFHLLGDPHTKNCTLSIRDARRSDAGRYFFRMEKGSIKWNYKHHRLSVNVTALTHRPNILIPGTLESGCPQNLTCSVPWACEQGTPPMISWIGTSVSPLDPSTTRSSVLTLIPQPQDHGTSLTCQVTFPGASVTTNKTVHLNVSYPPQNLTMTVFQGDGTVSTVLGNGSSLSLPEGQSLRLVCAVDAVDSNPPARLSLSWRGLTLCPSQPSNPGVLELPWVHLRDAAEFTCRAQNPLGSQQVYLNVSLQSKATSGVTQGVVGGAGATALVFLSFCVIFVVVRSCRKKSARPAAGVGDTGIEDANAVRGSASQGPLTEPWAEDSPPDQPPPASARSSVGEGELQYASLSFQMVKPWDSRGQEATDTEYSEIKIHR
Sequence of Chromo domain-containing protein 1 (Saccharomyces cerevisiae (strain ATCC 204508 / S288c) (Baker's yeast)) (P32657 whole entry, the tested form may be a part): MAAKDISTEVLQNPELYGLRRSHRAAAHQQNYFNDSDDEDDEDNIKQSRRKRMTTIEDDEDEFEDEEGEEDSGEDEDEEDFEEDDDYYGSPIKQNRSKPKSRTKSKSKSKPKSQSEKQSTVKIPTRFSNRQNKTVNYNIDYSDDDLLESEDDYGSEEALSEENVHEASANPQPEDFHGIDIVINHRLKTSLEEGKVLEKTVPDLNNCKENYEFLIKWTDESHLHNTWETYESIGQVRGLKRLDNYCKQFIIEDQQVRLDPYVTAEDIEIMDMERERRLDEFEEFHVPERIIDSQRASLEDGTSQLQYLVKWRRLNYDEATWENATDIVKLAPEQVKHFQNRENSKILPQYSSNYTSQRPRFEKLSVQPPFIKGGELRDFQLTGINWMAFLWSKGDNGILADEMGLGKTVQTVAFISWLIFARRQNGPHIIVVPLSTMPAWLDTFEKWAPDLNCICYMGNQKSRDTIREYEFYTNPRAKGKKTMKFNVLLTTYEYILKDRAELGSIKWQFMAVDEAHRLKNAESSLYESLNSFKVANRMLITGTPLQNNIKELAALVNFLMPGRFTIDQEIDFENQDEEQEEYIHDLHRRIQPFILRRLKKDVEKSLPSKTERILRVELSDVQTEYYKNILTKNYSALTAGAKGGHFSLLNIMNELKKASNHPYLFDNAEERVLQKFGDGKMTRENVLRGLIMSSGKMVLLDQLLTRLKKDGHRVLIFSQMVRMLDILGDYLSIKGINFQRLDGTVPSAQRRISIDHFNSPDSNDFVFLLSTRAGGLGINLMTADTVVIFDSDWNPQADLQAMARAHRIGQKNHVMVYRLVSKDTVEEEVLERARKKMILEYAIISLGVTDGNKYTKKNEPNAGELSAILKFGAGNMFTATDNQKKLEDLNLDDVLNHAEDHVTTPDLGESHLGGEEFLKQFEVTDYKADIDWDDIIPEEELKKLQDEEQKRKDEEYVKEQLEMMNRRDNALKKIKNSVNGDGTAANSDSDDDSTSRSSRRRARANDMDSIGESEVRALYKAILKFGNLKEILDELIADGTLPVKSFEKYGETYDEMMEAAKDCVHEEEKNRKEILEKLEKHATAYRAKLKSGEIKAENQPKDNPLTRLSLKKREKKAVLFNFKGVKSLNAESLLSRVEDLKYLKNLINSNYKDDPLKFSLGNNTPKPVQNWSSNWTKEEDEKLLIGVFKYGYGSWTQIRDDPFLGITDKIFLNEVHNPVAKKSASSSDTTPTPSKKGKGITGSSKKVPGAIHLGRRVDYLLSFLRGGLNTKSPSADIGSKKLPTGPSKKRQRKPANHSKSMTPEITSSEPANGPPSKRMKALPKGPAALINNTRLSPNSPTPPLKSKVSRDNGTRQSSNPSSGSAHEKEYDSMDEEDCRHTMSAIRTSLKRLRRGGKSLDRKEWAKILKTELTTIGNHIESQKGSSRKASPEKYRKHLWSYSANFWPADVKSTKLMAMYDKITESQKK

Take `OC(CNCCn1cccn1)c1ccc2c(c1)OCCO2` (centres undefined): the Percent Effect in test [1] is -5.4%; in test [2] it was 13.3%; in [3], 10.3%; with Trypanosoma cruzi it was 1%; in [4] it was 0%; in test [5], 4.83%. Moreover, the Percent Effect in the test listed under Homo sapiens was -2.77%; in [6], 4.74%; in [7] it was 10.3%; in test [8] it was -13.4%.

With `O=C1CN(Cc2ccc(-c3ccccc3C(=O)O)cc2)CCN1`, the Percent Effect was 1.19% in test [1]; 12% in [2]; -5.14% in test [3]; -4.73% in the test on Trypanosoma cruzi; -1.33% in [4]; 14.1% in test [5]. Moreover, the Percent Effect is 27.5% in the test filed under Homo sapiens, 1.06% in test [6], 0% in [7] and -24.4% in test [8].

Take `Cc1n[nH]c(=O)c2c(NC(=O)CN3CCCC(C(F)(F)F)C3)oc(C)c12` (centres undefined): the Percent Effect was 2.19% in test [1]; 23.1% in [2]; -19.8% in test [3]; 1.41% in the test on Trypanosoma cruzi; 0% in test [4]; 17.7% in test [5]. The Percent Effect in the test filed under Homo sapiens is -1.71%; in [6], 3.35%; in test [7] it was 22.9%; in test [8] it was -4.61%.

With `CCC(NC(N)=O)c1ccccc1OCC(=O)N1CCCC1` (centres undefined), the Percent Effect in [1] is -1.4%; in [2], 10.3%; in [3], -13.8%; in the test on Trypanosoma cruzi it was -4.41%; in [4], -4.92%; in test [5], 9.81%. For the same compound, the Percent Effect in the test listed under Homo sapiens is 16.9%; in [6] it was 5.26%; in [7], 18.1%; in test [8], -6%.

`CN1CCCC2(CCN(C(=O)CCn3cncn3)C2)C1=O` (centres undefined): the Percent Effect in test [1] was -9.37%; in test [2] it was 2.7%; in test [3], 4.1%; with Trypanosoma cruzi, 4.17%; in [4], 5.94%; in [5], 12%. Also, the Percent Effect in the test listed under Homo sapiens is -0.496%; in test [6], 4.79%; in test [7] it was 19.5%; in test [8], -0.366%.

Take `COCC(=O)N1CCC2(CC1)CC(CC(=O)NC1CC1)c1ccccc12` (centres undefined): the Percent Effect is -8.48% in test [1]; -1.3% in test [2]; 3.8% in [3]; -1.66% in the test on Trypanosoma cruzi; -6.88% in [4]; -0.0883% in test [5]. In addition, the Percent Effect is -8.57% in the test filed under Homo sapiens, -0.526% in test [6], 5.13% in [7] and -0.682% in [8].

For the compound `O=C(c1cc(Cl)c2c(c1)OCO2)N1CCCC(n2ccnc2)C1` (centres undefined), the Percent Effect in [1] is -2.43%; in test [2], 5.33%; in [3] it was 3.84%; in the test on Trypanosoma cruzi, 2.01%; in test [4], 0%; in test [5] it was 7.72%. For the same compound, the Percent Effect in the test listed under Homo sapiens was 9.8%; in [6] it was -6.84%; in [7], 5.13%; in [8], -5.15%.

As to `Cc1[nH]/c(=N\C(=O)c2csc(NC3CC3)n2)sc1C`, the Percent Effect in [1] was -5.11%; in test [2], 8.11%; in test [3] it was -0.99%; in the test on Trypanosoma cruzi, -1.84%; in test [4], -1.75%; in the test filed under Homo sapiens, 10.7%. The Percent Effect amounted to 11.2% in test [6], 14.6% in test [7] and 14.5% in test [8].

As to `Cc1ccc(C(=O)N2CCCS2(=O)=O)cc1Cl`, the Percent Effect in [1] was -1.08%; in test [2], 5.33%; in test [3], -1.7%; in the test with Trypanosoma cruzi it was -4.62%; in test [4], 3.1%; in test [5], 3.99%. The Percent Effect in the test filed under Homo sapiens was -6.01%; in test [6], 0.526%; in test [7] it was 0%; in [8] it was -6.7%.

Regarding `CCn1cnnc1CNC(=O)N1CCC(C(=O)NC)CC1`, the Percent Effect in test [1] is -5.88%; in test [2] it was 5.33%; in test [3], 0.795%; with Trypanosoma cruzi, -4.42%; in test [4], -2.66%; in [5], 1.78%. In addition, the Percent Effect in the test listed under Homo sapiens is 10.8%; in [6], -0.526%; in [7], 2.56%; in test [8], -6.68%.

In the case of `CCCn1ccc(C(=O)N2CCOC(c3nc(-c4cccs4)no3)C2)n1` (centres undefined), the Percent Effect in test [1] was -2.75%; in test [2], 6.67%; in test [3] it was 6.13%; in the test on Trypanosoma cruzi, -1.18%; in [4] it was 0%; in test [5], 4.76%. Further, the Percent Effect is 1.83% in the test filed under Homo sapiens, 5.29% in test [6], 17.5% in [7] and -17.3% in test [8].
